Source: PubChem BioAssay (EPA / NIEHS)
Records with an inconclusive call do not appear. Activity calls are given as the source filed them. The calls were made as follows, unless noted: active = hit-call score of the fitted dose curve at least 0.9, where 1 is the maximum; inactive = score below 0.9.

Key:
[1] = test system: SRY-box transcription factor 2 (SOX2) Protein Expression, Deisenroth Lab, SOX2 (gene 6657); test: CCTE_Deisenroth_DEVTOX-GLR_Endo_SOX2: CCTE's DevTox GLR-Endo Assay Evaluation of SRY-box transcription factor 2 (SOX2) Protein Expression, Deisenroth Lab (AID 2284412; active = hit-call score of the fitted dose curve at least 0.9, where 1 is the maximum)
Summary of the method: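 RUES2-GLR human pluripotent cells were seeded 24 h, then differentiated 48 h with two chemical exposures 24 h apart. Cells were fixed, nuclei stained and imaged by high-content microscopy. Endpoint is %SOX2+ cells over cell count, minus 0.2% DMSO control; 10-point series 1 nM–200 uM.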

[2] = test system: SRY-box transcription factor 17 (SOX17) Protein Expression, Deisenroth Lab, SOX17 (gene 64321); test: CCTE_Deisenroth_DEVTOX-GLR_Endo_SOX17: CCTE's DevTox GLR-Endo Assay Evaluation of SRY-box transcription factor 17 (SOX17) Protein Expression, Deisenroth Lab (AID 2284413)
Summary of the method: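 Seed RUES2-GLR cells 24 h; start endoderm differentiation; dose at 0 and 24 h (1 nM - 200 uM, 10 points); fix at 48 h, stain nuclei, image 5 fields/well; compute SOX17+/total cells vs 0.2% DMSO.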

[3] = test system: Brachyury (BRA) Protein Expression, TBXT (gene 6862); test: CCTE_Deisenroth_DEVTOX-GLR_Endo_BRA: CCTE's DevTox GLR-Endo Assay Evaluation of Brachyury (BRA) Protein Expression, Deisenroth Lab (AID 2284417)
Summary of the method: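 Percent BRA+ (mesoderm) RUES2-GLR cells after 48 h differentiation with two exposures, 1 nM - 200 uM; 0.2% DMSO control subtracted.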

[4] = CCTE_Deisenroth_DEVTOX-GLR_Endo_CellCount: Viability Assessment in CCTE's DevTox GLR-Endo Assay, Deisenroth Lab (AID 2284420)
Summary of the method: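 Viability in differentiating RUES2-GLR cultures is scored by fluorescent nuclear counts after 48 h and two 24-hourly chemical treatments, as percent change from the 0.2% DMSO control.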

[5] = test system: SRY-box transcription factor 17 (SOX17) Protein Expression, Deisenroth Lab, SOX17 (gene 64321); test: CCTE_Deisenroth_DEVTOX-GLR_Pluri_SOX17: CCTE's DevTox GLR-Pluri Assay Evaluation of SRY-box transcription factor 17 (SOX17) Protein Expression, Deisenroth Lab (AID 2284427; active = hit-call score of the fitted dose curve at least 0.9, where 1 is the maximum)
Summary of the method: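 Seed cells 24 h; differentiate 48 h, dosing at 0 and 24 h (1 nM - 200 uM); fix, stain nuclei, image 5 fields per well; count SOX17+ cells over total cells and subtract 0.2% DMSO control.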

[6] = test system: SRY-box transcription factor 2 (SOX2) Protein Expression, Deisenroth Lab, SOX2 (gene 6657); test: CCTE_Deisenroth_DEVTOX-GLR_Pluri_SOX2: CCTE's DevTox GLR-Pluri Assay Evaluation of SRY-box transcription factor 2 (SOX2) Protein Expression, Deisenroth Lab (AID 2284428)
Summary of the method: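 SOX2 expression frequency is scored in a human pluripotent reporter line, RUES2-GLR, exposed to chemicals twice over 48 h. Imaging-based SOX2+ cell percentage is normalized as change versus 0.2% DMSO.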

[7] = test system: Brachyury (BRA) Protein Expression, Deisenroth Lab, TBXT (gene 6862); test: CCTE_Deisenroth_DEVTOX-GLR_Pluri_BRA: CCTE's DevTox GLR-Pluri Assay Evaluation of Brachyury (BRA) Protein Expression, Deisenroth Lab (AID 2284429; active = hit-call score of the fitted dose curve at least 0.9, where 1 is the maximum)
Summary of the method: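 An inducible fluorescent BRA reporter in RUES2-GLR cells tracks mesoderm differentiation. Compounds (10 concentrations, 1 nM - 200 uM) are dosed twice within a 48-h differentiation. The endpoint subtracts the 0.2% DMSO control from percent BRA+ cells.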

[8] = CCTE_Deisenroth_DEVTOX-GLR_Pluri_CellCount: Viability Assessment in CCTE's DevTox GLR-Pluri Assay Evaluation of Total Cell Counts, Deisenroth Lab (AID 2284430)
Summary of the method: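 RUES2-GLR human pluripotent cells, seeded 24 h, then differentiated 48 h with two chemical exposures 24 h apart; 10-point series 1 nM - 200 uM. Fixed, nuclear-stained, imaged (5 fields/well); nuclei count as % change vs 0.2% DMSO.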

[9] = CCTE_Padilla_ZF_Score.Edema: CCTE's 144 Hour Post-fertilization zebrafish Assay Score for Edema Malformation, Padilla Lab (AID 2284406)
Summary of the method: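 Wild-type zebrafish embryos, one per well in Hanks' solution, dosed at 6-8 hpf, sealed and reared at 26C on a 14:10 h cycle; rinsed on 5 dpf. At 6 dpf, blinded assessors scored edema by stereomicroscopy.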

[10] = CCTE_Padilla_ZF_Score.Spine: CCTE's 144 Hour Post-fertilization zebrafish Assay Score for Spine Malformation, Padilla Lab (AID 2284407)
Summary of the method: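 Wild-type zebrafish embryos, one per well in Hanks' solution, dosed at 6–8 hpf in sealed plates at 26C, 14:10 h light:dark; rinsed at 5 dpf. Two blinded assessors scored spinal defects by stereomicroscopy at 6 dpf; fitted versus DMSO.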

[11] = CCTE_Padilla_ZF_Score.Position: CCTE's 144 Hour Post-fertilization zebrafish Assay Score for Position, Padilla Lab (AID 2284409)
Summary of the method: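 Wild-type zebrafish embryos (with chorions) exposed singly from 6–8 hpf in sealed wells of Hanks' solution at 26C, rinsed at 5 dpf. At 6 dpf, blinded assessors scored abnormal water-column position by brightfield stereomicroscopy, relative to DMSO.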

[12] = CCTE_Padilla_ZF_Score.Living: CCTE's 144 Hour Post-fertilization zebrafish Assay Score for Viability, Padilla Lab (AID 2284410);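 also: larval death at 6 dpf judged by absent heartbeat or coagulation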
Summary of the method: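 Wild-type zebrafish embryos were exposed singly from 6–8 hpf in sealed wells of Hanks' solution at 26C, then rinsed at 5 dpf. At 6 dpf, blinded assessors scored mortality (no heartbeat or coagulation) by stereomicroscopy, fitted against DMSO.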

[13] = CCTE_Padilla_ZF_Score.Tail: CCTE's 144 Hour Post-fertilization zebrafish Assay Score for Tail Malformation, Padilla Lab (AID 2284414)
Summary of the method: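 Wild-type zebrafish embryos, one per well in 200 uL 10% Hanks', dosed at 6-8 hpf, sealed, and kept at 26 C on a 14:10 h light cycle. Chemical was rinsed out at 5 dpf. Blinded brightfield scoring of tail defects followed at 6 dpf.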

[14] = CCTE_Padilla_ZF_Score.Blood_pooling: CCTE's 144 Hour Post-fertilization zebrafish Assay Score for Blood Pooling, Padilla Lab (AID 2284415)
Summary of the method: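 Wild-type outbred zebrafish embryos, one per well in 10% Hanks', exposed from 6–8 hpf in sealed plates at 26C on 14:10 h light:dark, rinsed at 5 dpf. Blinded stereomicroscope scoring of blood pooling at 6 dpf; gain-of-signal versus DMSO.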

[15] = CCTE_Padilla_ZF_Score.Any: CCTE's 144 Hour Post-fertilization zebrafish Assay Score for Any Mortality or Malformation, Padilla Lab (AID 2284416)
Summary of the method: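 Wild-type zebrafish embryos with chorions, one per well in 10% Hanks' from 6–8 hpf, dosed in sealed plates at 26 C, 14:10 h light:dark; rinsed at 5 dpf; blinded scoring at 6 dpf for death or malformation, versus DMSO.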

[16] = Tanguay_ZF_120hpf_MORT: Oregon State University Tanguay Lab 120 Hour Post-fertilization zebrafish Assay for Mortality (AID 2284399)
Summary of the method: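 Dechorionated wild-type Tropical 5D zebrafish embryos, one per well from 6 hpf, static exposure to 120 hpf at 28C in sealed dark plates, 0.64% DMSO final. Mortality scored as binary by brightfield at 24 and 120 hpf.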

[17] = Tanguay_ZF_120hpf_EDEM: Oregon State University Tanguay Lab 120 Hour Post-fertilization zebrafish Assay for Edema Malformation (AID 2284400)
Summary of the method: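 Dechorionated Tropical 5D wild-type embryos, one per well, statically exposed from 6 to 120 hpf at 28C in 0.64% DMSO. Edema scored present/absent by brightfield microscopy at 120 hpf; dead embryos not scored; fit versus DMSO.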

[18] = Tanguay_ZF_120hpf_BRN: Oregon State University Tanguay Lab 120 Hour Post-fertilization zebrafish Assay for Brain Region Malformation (AID 2284402)
Summary of the method: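 Dechorionated wild-type Tropical 5D zebrafish embryos exposed statically from 6 to 120 hpf at 28C, one per well, 0.64% DMSO final. Brain malformation scored at 120 hpf by brightfield as present/absent; dead embryos not scored.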

[19] = Tanguay_ZF_120hpf_TCHR: Oregon State University Tanguay Lab 120 Hour Post-fertilization zebrafish Assay for Touch Responsive (AID 2284403)
Summary of the method: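 Dechorionated Tropical 5D wild-type zebrafish embryos, one per well from 6 hpf, were statically exposed to 120 hpf at 28 °C (0.64% DMSO). Touch response was scored present/absent at 120 hpf and not scored in dead larvae.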

[20] = Tanguay_ZF_120hpf_ANY: Oregon State University Tanguay Lab 120 Hour Post-fertilization zebrafish Assay for Any Mortality and Malformation (AID 2284404)
Summary of the method: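 Dechorionated Tropical 5D wild-type embryos, one per well from 6 hpf, static exposure in sealed, dark plates at 28C until 120 hpf, 0.64% DMSO final. Brightfield scoring of mortality and malformations as binary presence/absence, pooling 13 morphology endpoints.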

Measured: AC50

CCCCc1oc2ccccc2c1C(=O)c1cc(I)c(OCCN(CC)CC)c(I)c1
active: [1] 31 µM | [2] 25.6 µM | [3] 14.2 µM | [4] 18.2 µM | [5] 21.4 µM | [6] 10.4 µM | [7] 6.42 µM | [8] 10.6 µM

CN(Cc1cnc2nc(N)nc(N)c2n1)c1ccc(C(=O)N[C@@H](CCC(=O)O)C(=O)O)cc1
active: [2] 0.319 µM | [3] 0.329 µM | [4] 0.361 µM | [6] 0.0314 µM
inactive: [5] | [7] | [8]

O=CC(F)(F)C(F)(F)C(F)(F)C(F)F
inactive: [9] | [10] | [11] | [12] | [13] | [14] | [15]

FC1(F)C=CC(F)(F)C1(F)F
inactive: [9] | [10] | [11] | [12] | [13] | [14] | [15]

CC(=O)Nc1ccc(O)cc1
inactive: [2] | [3] | [4] | [5] | [6] | [7] | [8]

O=CC(F)(F)C(F)(F)C(F)(F)F
inactive: [9] | [10] | [11] | [12] | [13] | [14] | [15]

COC(=O)C(F)(F)C(F)(F)C(F)(F)C(F)(F)C(F)(F)F
inactive: [9] | [10] | [11] | [12] | [13] | [14] | [15]

O=C(F)C(F)(F)C(F)(F)C(F)(F)C(=O)F
inactive: [9] | [10] | [11] | [12] | [13] | [14] | [15]

CN(CCO)S(=O)(=O)C(F)(F)C(F)(F)C(F)(F)C(F)(F)C(F)(F)C(F)(F)C(F)(F)C(F)(F)F
active: [17] 29.6 µM | [19] 29.6 µM | [20] 28.9 µM | [12] 10.7 µM | [15] 9.78 µM
inactive: [16] | [18] | [9] | [10] | [11] | [13] | [14]

NC(C(F)(F)F)C(F)(F)F
inactive: [9] | [10] | [11] | [12] | [13] | [14] | [15]

O=C(OC(=O)C(F)(F)C(F)(F)F)C(F)(F)C(F)(F)F
inactive: [9] | [10] | [11] | [12] | [13] | [14] | [15]

FC(F)(F)C1(F)C(F)(F)C(F)(F)C(F)(F)C1(F)F
inactive: [9] | [10] | [11] | [12] | [13] | [14] | [15]

O=C(CC(=O)C(F)(F)C(F)(F)C(F)(F)F)c1cccs1
inactive: [16] | [18] | [19] | [9] | [10] | [11] | [13] | [14]
active: [17] 65.8 µM | [20] 67.7 µM | [12] 7.34 µM | [15] 3.55 µM

O=P(O)(O)CCC(F)(F)C(F)(F)C(F)(F)C(F)(F)C(F)(F)C(F)(F)C(F)(F)C(F)(F)F
inactive: [16] | [17] | [18] | [19] | [20] | [10] | [13] | [14]
active: [9] 1.69 µM | [11] 65.2 µM | [12] 11.8 µM | [15] 2.32 µM

O=P(O)(O)CCC(F)(F)C(F)(F)C(F)(F)C(F)(F)C(F)(F)C(F)(F)F
active: [9] 23.9 µM | [12] 32.1 µM | [15] 25.6 µM
inactive: [16] | [17] | [18] | [19] | [20] | [10] | [11] | [13] | [14]
